This is a sample that favours compounds with a hit; in the whole collection about 7% have one here.
KAT2A inh = GCN5L2 (KAT2A) acetyltransferase inhibition | Q92830 | GCN5L2 HAT assay, ThioGlo1 CoA-SH fluorescence | Potency, µM (titrated, usually from 58.9 µM), inactives show at the highest dose activity change, negative = inhibition, usual class: inhibitors | actives 0.21% (n = 390,000) | AID 504327; note: potency is the fitted concentration of half-maximal effect; % is set by controls: 0 for no effect and ±100 for the full control effect
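GCN5L2 (20nM final) in 50mM HEPES, 0.1mM EDTA pH 7.5, 0.01% Tween-20 was preincubated 15 min at room temperature with compound, then given ThioGlo1 (50uM), H3(1-25) peptide (75uM) and acetyl-CoA (70uM); CoA-thiol fluorescence (Ex340/Em540) was read at 0 and 20 min.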
HP1b binding inh = HP1-beta chromodomain-methylated histone interaction inhibition; P83916; AlphaScreen HP1-beta / biotin-H3K9me3 peptide binding; Potency, µM (highest dose often 114 µM), without a hit: at the highest dose activity change, negative = inhibition, most hits filed as inhibitors; actives 0.56% (n = 390,000); AID 540317; note: potency is the fitted concentration of half-maximal effect; nearly all actives have a fitted effect of over 70% in size
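HP1-beta protein (50 nM final) preincubated 30 min at room temperature with biotinylated H3(1-18)K9me3 peptide (50 nM) in PBS pH 7.4, 0.01% Tween-20, then compound added for 30 min. AlphaScreen streptavidin donor/nickel chelate acceptor beads (10 ug/mL final), 30 min dark, luminescence read.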
BAZ2B inh = BAZ2B (human) inhibition | Q9UIF8 | Potency, µM (titrated, usually from 114 µM), for inactives: top-dose activity change, negative = inhibition, hits mostly inhibitors | AID 504333 | actives 4.4% (n = 360,000) | AlphaScreen BAZ2B-H3K14Ac peptide displacement; note: potency is the fitted concentration of half-maximal effect; % is set by controls: 0 for no effect and ±100 for the full control effect; nearly all actives have a fitted effect of over 60% in size
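Multi-concentration screen (max 110 uM) measuring displacement of acetylated histone H3 peptide from BAZ2B by AlphaScreen, using 50 nM protein, 50 nM peptide and 10 ug/mL streptavidin donor plus Ni-chelate acceptor beads.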
PI5P4Ka inh = PI5P4K alpha (human) kinase inhibition | max response, % | PI5P4Kalpha enzyme, ADP-Glo luminescence, 60 min; hits give low values | P48426 | actives 1.2% (n = 330,000); active = max response of -50% or lower; inconclusive = between -30% and -50%; inactive = -30% or higher; note: value at the top dose of about 77 µM; % is set by controls: 0 for no effect and ±100 for the full control effect
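qHTS, 1536-well: enzyme/substrate mix, compound by pin tool, 5 microM ATP final; RT 60 min; ADP-Glo reagents 1 (45 min) then 2 (30 min); luminescence.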
PLK1 PBD block = PLK1 (human) polo-box domain binding inhibition. Potency, µM, for the others: max response, negative = inhibition, most hits filed as inhibitors. P53350. Plk1 PBD binding of FITC phosphopeptide, fluorescence polarization. actives 2.8% (n = 360,000). AID 720504; note: potency is the fitted concentration of half-maximal effect; series mostly up to about 57 µM; % is set by controls: 0 for no effect and ±100 for the full control effect; nearly all actives have a fitted effect of over 65% in size
Target sequence (P53350 whole entry, looked up, the tested form may be a part): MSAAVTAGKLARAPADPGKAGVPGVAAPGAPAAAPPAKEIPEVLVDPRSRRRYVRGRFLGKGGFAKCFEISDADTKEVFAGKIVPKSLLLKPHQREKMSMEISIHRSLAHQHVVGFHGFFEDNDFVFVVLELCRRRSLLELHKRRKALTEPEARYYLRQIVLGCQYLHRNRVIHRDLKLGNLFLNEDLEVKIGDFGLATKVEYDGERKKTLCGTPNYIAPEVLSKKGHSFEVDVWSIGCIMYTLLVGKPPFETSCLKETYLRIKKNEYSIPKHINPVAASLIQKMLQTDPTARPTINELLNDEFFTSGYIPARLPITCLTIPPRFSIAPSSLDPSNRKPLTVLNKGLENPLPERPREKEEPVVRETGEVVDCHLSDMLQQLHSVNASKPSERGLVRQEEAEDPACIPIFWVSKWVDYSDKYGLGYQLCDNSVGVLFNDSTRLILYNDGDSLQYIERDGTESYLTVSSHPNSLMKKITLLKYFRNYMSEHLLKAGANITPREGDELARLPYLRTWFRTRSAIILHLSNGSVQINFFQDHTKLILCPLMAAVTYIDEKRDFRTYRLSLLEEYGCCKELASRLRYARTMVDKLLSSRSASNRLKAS
JMJD2A Tudor inh = JMJD2A Tudor domain (human) inhibition | AlphaScreen JMJD2A-Tudor / H3K4me3 peptide binding | O75164 | actives 4.4% (n = 390,000) | Potency, µM (series often up to 114 µM), for the others: top-dose activity change, negative = inhibition, usual class: inhibitors; note: potency is the fitted concentration of half-maximal effect; % is set by controls: 0 for no effect and ±100 for the full control effect; nearly all actives have a fitted effect of over 50% in size
Active calls of the source: *; ? = inconclusive; / = no result given; [ ] = dose if it differs, or a comment. Unless noted, calls come from the whole dose curve; as a rule, active = well fitted curve in the direction sought with a large enough effect; inconclusive = small, poorly fitted or top-dose-only effect, or another doubt; inactive = no such curve, though single readings can be large; an effect the other way counts as inactive or inconclusive.

SMILES	KAT2A inh	HP1b binding inh	BAZ2B inh	PI5P4Ka inh	PLK1 PBD block	JMJD2A Tudor inh
COc1ccc(NC(=O)/C(Cl)=C(/Cl)S(=O)Cc2ccccc2)cn1 (centres undefined)	2%	49%	10%	-5	2.1µM*	-9%
CC1(C)C[C@@H]2C(=O)CCC3O[C@@]3(C)CCC21 (some centres undefined)	1%	/	/	/	/	/
Cc1ccc(C(=O)N2CC(C)OC(C)C2)cc1S(=O)(=O)N1CCCCC1 (centres undefined)	-2%	54%	0%	7	3%	2%
Cc1ccccc1NC(=O)/C(C#N)=C/c1ccc(Cl)cc1Cl	3%	4%	-31%	/	/	-23%
O=C1NC(c2ccccc2)Nc2c1sc(=S)n2-c1ccccc1 (centres undefined)	-10%	-5%	-19%	-4	21µM*	-11%[11.4 µM]
COCC(C)NC(=O)CSc1nc2cc(S(=O)(=O)N3CCCCC3)ccc2o1 (centres undefined)	-8%	40%	-6%	4	4%	-1%
Cc1cc(C)c(NC(=O)C2CCN(c3nnc(C)c4c(C)n(-c5ccccc5)nc34)CC2)c(C)c1	-15%	8%	-31%	/	/	-29%
CCOC(=O)C1CCN(C(c2ccccc2OC)c2c(O)cc(C)n(CCOC)c2=O)CC1 (centres undefined)	-4%	42%[57 µM]	2%	/	/	-4%
CC1CN(S(=O)(=O)c2cc(C(=O)N3CCCCC3C)ccc2Cl)CC(C)O1 (centres undefined)	1%	48%	/	5	-4%	-4%
CC(=O)N1CCN(Cc2cc(=O)oc3ccccc23)CC1	/	/	/	3	-9%	/
CCCCCN1C(=O)/C(=C/c2c(N3CCc4ccccc4C3)nc3ccccn3c2=O)SC1=S	/	?	/	-5	5%	40µM*
CCN(CC)c1ccc(NC(=O)CCCCCN2C(=O)c3ccccc3C2=O)cc1	?	?	45µM*	/	-6%	25µM*
Cc1ccc2c(=O)cc(C(=O)Nc3nnc(CC(C)C)s3)oc2c1C	-9%	49%	-2%	/	/	-22%
COc1ccccc1Nc1nc(NCc2ccco2)c2ccccc2n1	-6%	11%	?	-6	8%	-31%
C=CCn1c(C)cc(C2=NNC(=Nc3ccc(C)cc3)SC2)c1C	0%	-10%	-13%	-3	-14%	-28%
Cc1ccc(C)c(CN2CCN(c3ncccn3)CC2)c1	-7%	?	?	0	-23%	20µM*
COc1ccc(C2=NS(=O)(=O)N(C)C(C(=O)Nc3ccc(C)cc3)=C2)cc1	?	-3%	?	10	2%	-20%
CCOc1cc(N2CCOCC2)c(OCC)cc1NC(=O)CC12CC3CC(CC(C3)C1)C2	-4%	-52%	35µM*	-7	0%	45µM*
Cc1cc(Cl)ccc1OCC(=O)N[C@@H](Cc1ccccc1)c1nc2ccccc2[nH]1	-3%	34%	56µM*	11	-17%	-17%
O=C(CC(NS(=O)(=O)c1ccc(Cl)cc1)c1ccco1)NCc1ccco1 (centres undefined)	-11%	?	?	-15	30µM*	21%[11.4 µM]
S=c1[nH]nc(-c2ccc(Cl)cc2Cl)n1Cc1ccccc1	-4%	?	-6%	?	3.8µM*	13µM*
CC1=CC(=O)C(C(C)C)=C/C1=N/OC(=O)c1cccc([N+](=O)[O-])c1	-5%	-21%	-10%	/	3.8µM*	-32%
COc1cccc(C(=O)Nc2cccc(NC(=O)c3ccc(Cl)cc3Cl)c2)c1	-20%	67%	-6%	/	/	-20%
COc1cccc(C(=O)Nc2nc(-c3nnn(-c4cccc(Cl)c4C)c3C)ns2)c1	-29%	13%	-2%	/	/	-26%
O=C(Cn1ncn2c(cc3ccccc32)c1=O)NCc1ccco1	-21%	7%	50µM*	/	-11%	?
SMILES	KAT2A inh	HP1b binding inh	BAZ2B inh	PI5P4Ka inh	PLK1 PBD block	JMJD2A Tudor inh
CC1=CC(C)(C)Nc2ccc(OC(=O)c3ccco3)cc21	-3%	-13%	50µM*	/	-8%	?
COc1cc(C(=O)NCC(c2cccnc2)N2CCc3ccccc32)cc(OC)c1OC (centres undefined)	1%	19%	5%	/	/	-8%
O=C(c1ccc(N2CCCCC2)c([N+](=O)[O-])c1)N1CCOCC1	0%	8%	7%	-3	1%	-18%
O=C(COc1cccc2c1CCN(Cc1ccccc1F)C2=O)N1CCCCC1	1%	22%	-13%	-3	5%	6%
Cc1cc(C)c(S(=O)(=O)/N=C2/C=C(SCC(=O)O)C(=O)c3ccccc32)cc1C	-29%	35µM*	35µM*	?	0.84µM*	25µM*
CCNC(=O)c1ccc(=O)n(Cc2ccc(Cl)cc2Cl)c1	/	8%	/	-2	-8%	-4%
CC(=O)Oc1cccc2c1C(=O)c1c(OC(C)=O)cc(C(=O)O)cc1C2=O	-1%	18%	?	-76*	?	?
O=c1[nH]c(SCc2n[nH]c(=S)n2-c2ccccc2)nc2sc3c(c12)CCC3	-9%	-8%	-33%	/	-13%	56µM*
O=C(Nc1ccc2c(c1)OCO2)C1CCN(S(=O)(=O)c2cccs2)CC1	-3%	-16%	?	/	-3%	?
CCN(CC)C(=O)c1sc2c(c1C)c(=O)n(-c1ccc(Cl)c(Cl)c1)c(=O)n2CC(=O)Nc1cccc(OC)c1	-13%	18%	-3%	/	/	-24%
CCOC(=O)c1ccccc1-c1csc(NS(=O)(=O)c2ccc(Cl)cc2)n1	-12%	20%	56µM*	-4	?	-11%
CCN(CC#CCC(O)(c1ccccc1)c1ccccc1)C(C)C	-3%	6%	-10%	1	27µM*	-30%[57.1 µM]
O=C(NCCCN1CCCC1)[C@H](CSCc1ccccc1)N1Cc2ccccc2C1=O	-24%	31%	-1%	0	-20%	-15%
CCOC(=O)c1c(N)sc2c1CCC1C(=O)N(C3CCCCC3)C(=O)C21 (centres undefined)	-17%	-26%	-6%	-27	19µM*	-25%
CC1CC(C)CN(CC(=O)Nc2ccc3c(c2)OCCO3)C1 (centres undefined)	-2%	?	79µM*	1	-13%	0.89µM*
C[C@@H](O)C1NC(=O)[C@H](CCCCN)NC(=O)c2cc([N+](=O)[O-])cc(I)c2OCC[C@@H](C(N)=O)NC1=O (some centres undefined)	-2%	-9%	?	0	-11%	56µM*
